Holding throughout (experiment): DAPPL (digital affinity profiling via proximity ligation, sequencing); 10 mM Tris-HCl pH 7.5, 50 mM NaCl, 1 mM DTT, 4% glycerol, room temperature, 30 min; GST-TFs on glutathione beads, 16-mer random dsDNA library, 0.1% formaldehyde crosslink after washing; high values mean tight binding
One assay addresses T1, FEV (Homo sapiens, UniProt Q99581 1-238).
T1 sequence: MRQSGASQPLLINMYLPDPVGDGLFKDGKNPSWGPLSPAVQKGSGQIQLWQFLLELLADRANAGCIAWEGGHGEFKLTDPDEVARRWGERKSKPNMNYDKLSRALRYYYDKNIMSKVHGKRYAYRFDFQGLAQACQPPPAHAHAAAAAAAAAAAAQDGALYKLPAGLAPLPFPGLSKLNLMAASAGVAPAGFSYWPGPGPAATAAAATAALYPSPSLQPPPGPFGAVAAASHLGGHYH
Particulars: protein: recombinant; tags: N-terminal GST; dsDNA, one strand shown. In short, it runs like this: (§1)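 Binding signal is given per hexamer as its read frequency for a factor divided by its frequency in the tag-only sample. GST-fused human transcription factors were expressed in yeast, captured on glutathione beads, barcoded with DNA and pooled with that sample, then incubated with 200 nmole of a 16-mer random double-stranded DNA library in Tris/NaCl/DTT/glycerol buffer for 30 min at room temperature. The pools were then washed, crosslinked, proximity-ligated, amplified by PCR and sequenced on an Illumina NextSeq500.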

The target of a further assay is ETV5 (Homo sapiens, UniProt P41161 1-510). The settings on record: protein: recombinant; tags: N-terminal GST; dsDNA, one strand shown. In short, it runs like this: as §1
Sequence of ETV5 (P41161 whole entry): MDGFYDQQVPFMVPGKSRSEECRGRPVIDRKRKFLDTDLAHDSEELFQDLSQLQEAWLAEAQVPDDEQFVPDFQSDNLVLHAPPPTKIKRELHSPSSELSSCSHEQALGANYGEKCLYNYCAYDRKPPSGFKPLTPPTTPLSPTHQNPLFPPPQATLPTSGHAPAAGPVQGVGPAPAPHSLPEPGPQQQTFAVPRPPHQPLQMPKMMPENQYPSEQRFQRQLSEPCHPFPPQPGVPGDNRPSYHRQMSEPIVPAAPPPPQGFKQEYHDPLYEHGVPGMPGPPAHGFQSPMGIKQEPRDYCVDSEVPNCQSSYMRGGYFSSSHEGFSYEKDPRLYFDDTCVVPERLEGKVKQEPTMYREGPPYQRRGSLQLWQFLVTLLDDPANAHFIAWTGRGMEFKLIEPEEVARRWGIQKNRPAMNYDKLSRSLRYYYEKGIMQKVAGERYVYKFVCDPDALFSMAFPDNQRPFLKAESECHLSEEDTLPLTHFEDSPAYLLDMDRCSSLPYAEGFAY
For another assay, the target named is HSF1 (Homo sapiens, UniProt Q00613 1-529). The settings on record: protein: recombinant; tags: N-terminal GST; chain copies: 3; dsDNA, one strand shown. The gist of the method:
as §1

In a further assay the target is T2, SPIC (Homo sapiens, UniProt Q8N5J4 1-248).
T2 sequence: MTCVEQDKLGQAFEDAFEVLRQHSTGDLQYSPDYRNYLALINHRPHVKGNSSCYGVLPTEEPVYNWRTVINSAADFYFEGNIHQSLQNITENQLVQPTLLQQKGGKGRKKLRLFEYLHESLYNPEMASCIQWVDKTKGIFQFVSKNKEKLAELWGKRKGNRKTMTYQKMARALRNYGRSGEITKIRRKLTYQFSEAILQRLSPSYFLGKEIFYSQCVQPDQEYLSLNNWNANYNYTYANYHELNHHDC
The settings on record: protein: recombinant; tags: N-terminal GST; dsDNA, one strand shown. The gist of the method:
as §1

A further assay has as its target ELF4 (Homo sapiens, UniProt Q99607 1-663). Particulars: protein: recombinant; tags: N-terminal GST; dsDNA, one strand shown. In short, it runs like this: as §1
The next assay concerns the target T3, ELK4 (Homo sapiens, UniProt P28324-2 1-405).
T3 sequence: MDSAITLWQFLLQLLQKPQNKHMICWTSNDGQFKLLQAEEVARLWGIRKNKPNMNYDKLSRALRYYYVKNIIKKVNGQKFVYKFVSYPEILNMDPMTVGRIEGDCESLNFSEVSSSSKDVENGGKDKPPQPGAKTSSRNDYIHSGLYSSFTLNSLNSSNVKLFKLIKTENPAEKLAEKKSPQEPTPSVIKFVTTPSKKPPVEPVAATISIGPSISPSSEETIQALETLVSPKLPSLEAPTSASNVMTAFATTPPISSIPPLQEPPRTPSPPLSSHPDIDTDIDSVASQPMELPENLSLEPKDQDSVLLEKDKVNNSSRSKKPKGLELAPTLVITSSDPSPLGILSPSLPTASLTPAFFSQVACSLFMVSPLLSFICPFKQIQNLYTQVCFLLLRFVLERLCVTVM
The settings on record: protein: recombinant; tags: N-terminal GST; dsDNA, one strand shown. The gist of the method:
as §1

The target of the next assay is T4, ETV2 (Homo sapiens, UniProt O00321 1-342).
T4 sequence: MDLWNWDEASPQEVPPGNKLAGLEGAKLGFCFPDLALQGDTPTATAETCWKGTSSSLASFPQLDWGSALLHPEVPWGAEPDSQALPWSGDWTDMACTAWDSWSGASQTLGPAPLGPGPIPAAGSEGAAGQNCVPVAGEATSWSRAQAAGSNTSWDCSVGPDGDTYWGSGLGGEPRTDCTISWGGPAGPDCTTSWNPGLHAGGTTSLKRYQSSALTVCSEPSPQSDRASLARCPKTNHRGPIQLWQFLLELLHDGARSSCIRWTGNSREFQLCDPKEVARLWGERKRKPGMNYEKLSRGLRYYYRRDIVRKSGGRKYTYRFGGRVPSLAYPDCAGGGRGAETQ
The settings on record: protein: recombinant; tags: N-terminal GST; dsDNA, one strand shown. In short, it runs like this: as §1

The target in another assay is T5, ELF3 (Homo sapiens, UniProt P78545 1-371).
T5 sequence: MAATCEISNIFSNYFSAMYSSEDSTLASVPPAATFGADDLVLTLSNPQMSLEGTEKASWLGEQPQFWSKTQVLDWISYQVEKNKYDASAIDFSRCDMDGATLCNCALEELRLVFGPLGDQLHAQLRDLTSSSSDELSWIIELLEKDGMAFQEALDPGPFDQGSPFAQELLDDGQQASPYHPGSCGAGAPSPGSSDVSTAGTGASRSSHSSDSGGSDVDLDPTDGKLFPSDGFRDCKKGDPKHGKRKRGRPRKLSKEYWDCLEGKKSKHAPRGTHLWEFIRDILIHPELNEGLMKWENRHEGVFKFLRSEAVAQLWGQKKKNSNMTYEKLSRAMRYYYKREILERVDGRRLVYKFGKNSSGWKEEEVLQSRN
The settings on record: protein: recombinant; tags: N-terminal GST; dsDNA, one strand shown. In short, it runs like this: as §1

For the next assay, the target named is CRX (Homo sapiens, UniProt O43186 1-299). Particulars: protein: recombinant; tags: N-terminal GST; dsDNA, one strand shown. The gist of the method: as §1
Sequence of CRX (O43186 whole entry): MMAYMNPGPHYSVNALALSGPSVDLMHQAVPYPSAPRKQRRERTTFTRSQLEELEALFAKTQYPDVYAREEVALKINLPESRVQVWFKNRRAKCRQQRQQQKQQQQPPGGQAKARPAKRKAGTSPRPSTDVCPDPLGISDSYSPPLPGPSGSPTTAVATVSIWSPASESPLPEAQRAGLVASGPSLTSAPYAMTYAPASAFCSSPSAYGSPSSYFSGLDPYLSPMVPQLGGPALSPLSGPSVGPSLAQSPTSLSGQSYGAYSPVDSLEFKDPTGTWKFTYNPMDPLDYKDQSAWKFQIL
The next assay deals with ETV1 (Homo sapiens, UniProt P50549 1-477). The settings on record: protein: recombinant; tags: N-terminal GST; dsDNA, one strand shown. In short, it runs like this: as §1
Sequence of ETV1 (P50549 whole entry): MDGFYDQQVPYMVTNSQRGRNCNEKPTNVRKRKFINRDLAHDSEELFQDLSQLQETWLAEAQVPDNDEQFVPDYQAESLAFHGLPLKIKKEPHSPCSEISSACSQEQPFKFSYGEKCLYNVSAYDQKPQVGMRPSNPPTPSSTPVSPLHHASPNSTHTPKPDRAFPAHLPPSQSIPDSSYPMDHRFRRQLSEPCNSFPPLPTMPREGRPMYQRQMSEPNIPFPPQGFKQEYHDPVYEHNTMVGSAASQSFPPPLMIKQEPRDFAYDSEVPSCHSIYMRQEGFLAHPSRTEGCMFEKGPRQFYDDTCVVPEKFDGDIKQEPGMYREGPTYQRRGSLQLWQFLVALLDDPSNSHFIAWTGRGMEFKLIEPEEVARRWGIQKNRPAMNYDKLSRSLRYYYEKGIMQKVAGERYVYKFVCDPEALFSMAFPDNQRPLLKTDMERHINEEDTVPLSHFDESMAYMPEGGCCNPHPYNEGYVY
A further assay concerns the target T6, ERF (Homo sapiens, UniProt P50548 1-548).
T6 sequence: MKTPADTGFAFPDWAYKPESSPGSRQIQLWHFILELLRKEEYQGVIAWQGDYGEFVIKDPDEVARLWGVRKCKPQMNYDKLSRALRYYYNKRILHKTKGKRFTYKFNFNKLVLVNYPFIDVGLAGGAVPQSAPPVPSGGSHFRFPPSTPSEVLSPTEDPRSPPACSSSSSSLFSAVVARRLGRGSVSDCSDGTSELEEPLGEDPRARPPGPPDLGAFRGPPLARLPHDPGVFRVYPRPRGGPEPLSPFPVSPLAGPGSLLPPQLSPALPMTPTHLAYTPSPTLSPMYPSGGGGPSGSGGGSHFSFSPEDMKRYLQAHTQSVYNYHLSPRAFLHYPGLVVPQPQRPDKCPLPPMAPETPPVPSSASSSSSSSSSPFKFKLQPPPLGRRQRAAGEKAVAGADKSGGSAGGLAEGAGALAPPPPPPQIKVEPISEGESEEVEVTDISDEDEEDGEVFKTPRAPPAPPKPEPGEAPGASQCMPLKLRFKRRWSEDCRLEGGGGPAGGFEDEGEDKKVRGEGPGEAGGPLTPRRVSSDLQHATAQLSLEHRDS
The settings on record: protein: recombinant; tags: N-terminal GST; dsDNA, one strand shown. In short, it runs like this:
as §1

The target in a further assay is T7, ETV3L (Homo sapiens, UniProt Q6ZN32 1-361).
T7 sequence: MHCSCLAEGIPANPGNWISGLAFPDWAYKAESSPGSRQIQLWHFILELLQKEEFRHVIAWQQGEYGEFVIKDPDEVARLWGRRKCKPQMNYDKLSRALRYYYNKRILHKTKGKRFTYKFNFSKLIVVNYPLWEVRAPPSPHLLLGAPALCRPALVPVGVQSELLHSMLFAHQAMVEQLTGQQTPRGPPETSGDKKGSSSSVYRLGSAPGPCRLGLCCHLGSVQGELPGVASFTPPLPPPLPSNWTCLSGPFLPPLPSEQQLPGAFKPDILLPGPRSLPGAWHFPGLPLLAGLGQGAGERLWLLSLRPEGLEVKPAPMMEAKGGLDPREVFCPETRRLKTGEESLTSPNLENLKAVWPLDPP
The settings on record: protein: recombinant; tags: N-terminal GST; dsDNA, one strand shown. In short, it runs like this: as §1

For a further assay, the target named is T8, ETS2 (Homo sapiens, UniProt P15036 1-469).
T8 sequence: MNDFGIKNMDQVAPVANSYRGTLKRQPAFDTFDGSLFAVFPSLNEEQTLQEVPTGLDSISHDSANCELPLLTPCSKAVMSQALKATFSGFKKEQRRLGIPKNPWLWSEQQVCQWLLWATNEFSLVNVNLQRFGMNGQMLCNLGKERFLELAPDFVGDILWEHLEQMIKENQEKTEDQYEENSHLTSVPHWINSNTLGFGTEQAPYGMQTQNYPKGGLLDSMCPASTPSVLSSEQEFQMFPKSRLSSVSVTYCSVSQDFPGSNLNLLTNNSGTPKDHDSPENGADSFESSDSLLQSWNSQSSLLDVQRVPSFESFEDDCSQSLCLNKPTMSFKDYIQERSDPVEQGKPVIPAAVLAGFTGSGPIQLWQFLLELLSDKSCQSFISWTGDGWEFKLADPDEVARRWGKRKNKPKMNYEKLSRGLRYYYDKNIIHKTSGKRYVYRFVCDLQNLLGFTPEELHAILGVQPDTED
Particulars: protein: recombinant; tags: N-terminal GST; dsDNA, one strand shown. The gist of the method:
as §1

For another assay, the target named is T9, SPDEF (Homo sapiens, UniProt O95238 1-335).
T9 sequence: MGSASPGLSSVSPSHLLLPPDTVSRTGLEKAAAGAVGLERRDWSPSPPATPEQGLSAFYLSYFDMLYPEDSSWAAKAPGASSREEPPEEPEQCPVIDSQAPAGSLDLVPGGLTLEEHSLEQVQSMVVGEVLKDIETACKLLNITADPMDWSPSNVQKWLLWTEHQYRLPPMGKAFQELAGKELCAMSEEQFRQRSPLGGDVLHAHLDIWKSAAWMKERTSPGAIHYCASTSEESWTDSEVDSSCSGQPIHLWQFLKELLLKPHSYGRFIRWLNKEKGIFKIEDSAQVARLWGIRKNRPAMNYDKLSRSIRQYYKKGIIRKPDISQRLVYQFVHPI
The settings on record: protein: recombinant; tags: N-terminal GST; dsDNA, one strand shown. In short, it runs like this: as §1

The next assay concerns the target T10, ETV7 (Homo sapiens, UniProt Q9Y603 1-341).
T10 sequence: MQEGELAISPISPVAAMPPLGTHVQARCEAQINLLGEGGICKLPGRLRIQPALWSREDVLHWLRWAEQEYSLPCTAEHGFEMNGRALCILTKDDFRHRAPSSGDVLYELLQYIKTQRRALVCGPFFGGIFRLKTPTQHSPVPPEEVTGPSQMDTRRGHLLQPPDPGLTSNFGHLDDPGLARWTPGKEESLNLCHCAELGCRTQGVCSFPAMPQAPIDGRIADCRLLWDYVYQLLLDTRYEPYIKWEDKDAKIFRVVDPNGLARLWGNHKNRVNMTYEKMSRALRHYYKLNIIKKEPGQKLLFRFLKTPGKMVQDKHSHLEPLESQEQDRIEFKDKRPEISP
Particulars: protein: recombinant; tags: N-terminal GST; dsDNA, one strand shown. In short, it runs like this:
as §1

The next assay concerns the target T11, ELF5 (Homo sapiens, UniProt Q9UKW6-2 1-255).
T11 sequence: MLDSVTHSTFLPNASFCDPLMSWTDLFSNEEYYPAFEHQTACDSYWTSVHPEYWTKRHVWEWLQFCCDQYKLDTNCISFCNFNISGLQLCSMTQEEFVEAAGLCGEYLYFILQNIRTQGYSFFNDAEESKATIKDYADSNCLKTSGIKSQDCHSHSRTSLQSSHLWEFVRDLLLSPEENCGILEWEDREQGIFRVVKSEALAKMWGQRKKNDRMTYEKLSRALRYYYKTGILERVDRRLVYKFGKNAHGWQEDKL
Particulars: protein: recombinant; tags: N-terminal GST; dsDNA, one strand shown. The gist of the method: as §1

For a further assay, the target named is T12, ETV3 (Homo sapiens, UniProt P41162-2 1-143).
T12 sequence: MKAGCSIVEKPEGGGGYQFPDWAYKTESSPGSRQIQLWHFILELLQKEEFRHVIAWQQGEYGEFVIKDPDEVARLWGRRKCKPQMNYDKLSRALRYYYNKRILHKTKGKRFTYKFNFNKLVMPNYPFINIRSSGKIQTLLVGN
Particulars: protein: recombinant; tags: N-terminal GST; dsDNA, one strand shown. The gist of the method:
as §1

In a further assay the target is ETV6 (Homo sapiens, UniProt P41212 1-452). Particulars: protein: recombinant; tags: N-terminal GST; dsDNA, one strand shown. In short, it runs like this:
as §1

Sequence of HSF1 (Q00613 whole entry): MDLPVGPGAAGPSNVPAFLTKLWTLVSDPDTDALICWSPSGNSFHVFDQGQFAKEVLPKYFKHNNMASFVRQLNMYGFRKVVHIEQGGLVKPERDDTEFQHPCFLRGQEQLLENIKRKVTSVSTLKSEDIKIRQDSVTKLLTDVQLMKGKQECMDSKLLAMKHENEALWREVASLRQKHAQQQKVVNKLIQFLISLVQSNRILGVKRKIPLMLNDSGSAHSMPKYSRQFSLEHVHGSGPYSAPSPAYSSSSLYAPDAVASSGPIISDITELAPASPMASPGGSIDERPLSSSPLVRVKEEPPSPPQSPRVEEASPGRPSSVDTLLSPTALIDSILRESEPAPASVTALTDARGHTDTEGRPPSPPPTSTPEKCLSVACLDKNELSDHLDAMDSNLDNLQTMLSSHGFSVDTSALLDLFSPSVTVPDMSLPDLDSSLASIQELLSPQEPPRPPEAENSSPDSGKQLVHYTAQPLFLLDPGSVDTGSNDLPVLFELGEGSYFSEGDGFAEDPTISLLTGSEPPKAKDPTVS
Sequence of ELF4 (Q99607 whole entry): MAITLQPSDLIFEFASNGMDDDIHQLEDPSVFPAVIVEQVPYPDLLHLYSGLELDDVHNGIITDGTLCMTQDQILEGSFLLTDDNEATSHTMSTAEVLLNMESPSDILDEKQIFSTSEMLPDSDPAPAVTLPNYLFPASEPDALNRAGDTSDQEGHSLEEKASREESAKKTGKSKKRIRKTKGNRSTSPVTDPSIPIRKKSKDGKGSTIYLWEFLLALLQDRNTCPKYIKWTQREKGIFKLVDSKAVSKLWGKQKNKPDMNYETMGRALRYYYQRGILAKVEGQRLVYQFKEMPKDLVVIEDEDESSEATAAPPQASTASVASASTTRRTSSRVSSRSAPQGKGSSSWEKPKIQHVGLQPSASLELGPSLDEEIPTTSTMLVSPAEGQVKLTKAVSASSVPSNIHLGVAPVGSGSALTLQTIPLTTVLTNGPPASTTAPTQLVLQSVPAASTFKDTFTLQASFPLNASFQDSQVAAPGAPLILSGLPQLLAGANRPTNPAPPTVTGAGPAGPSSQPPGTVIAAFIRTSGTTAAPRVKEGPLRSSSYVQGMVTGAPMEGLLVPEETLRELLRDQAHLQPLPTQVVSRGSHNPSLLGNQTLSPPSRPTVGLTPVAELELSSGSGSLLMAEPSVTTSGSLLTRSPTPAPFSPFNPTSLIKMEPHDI
Sequence of ETV6 (P41212 whole entry): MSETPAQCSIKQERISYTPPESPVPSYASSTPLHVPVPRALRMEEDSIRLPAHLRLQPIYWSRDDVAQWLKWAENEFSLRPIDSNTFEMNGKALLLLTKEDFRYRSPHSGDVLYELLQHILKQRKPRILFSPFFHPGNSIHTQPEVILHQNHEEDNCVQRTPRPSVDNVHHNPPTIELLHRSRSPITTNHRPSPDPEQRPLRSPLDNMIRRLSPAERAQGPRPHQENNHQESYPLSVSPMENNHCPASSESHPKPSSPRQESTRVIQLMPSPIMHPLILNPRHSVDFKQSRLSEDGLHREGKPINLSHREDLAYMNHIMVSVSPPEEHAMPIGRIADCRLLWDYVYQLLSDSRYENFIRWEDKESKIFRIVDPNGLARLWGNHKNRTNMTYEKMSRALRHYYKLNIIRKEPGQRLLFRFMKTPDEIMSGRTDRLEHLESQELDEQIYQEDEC

For the sequence AAGTCT, the binding signal is 1.07 fold enrichment (6-mer frequency, TF over GST control) with FEV; 1.12 fold enrichment (6-mer frequency, TF over GST control) in the assay with ETV5; 1.25 fold enrichment (6-mer frequency, TF over GST control) in the assay with HSF1; 1.04 fold enrichment (6-mer frequency, TF over GST control) in the assay with SPIC; 1.06 fold enrichment (6-mer frequency, TF over GST control) with ELF4; 1.13 fold enrichment (6-mer frequency, TF over GST control) with ELK4. In addition, the binding signal in the assay with ETV2 is 1.06 fold enrichment (6-mer frequency, TF over GST control); with ELF3, 1.13 fold enrichment (6-mer frequency, TF over GST control); with CRX, 1.28 fold enrichment (6-mer frequency, TF over GST control); with ETV1, 1.09 fold enrichment (6-mer frequency, TF over GST control); in the assay with ERF, 1.25 fold enrichment (6-mer frequency, TF over GST control); with ETV3L, 1.14 fold enrichment (6-mer frequency, TF over GST control). In addition, the binding signal in the assay with ETS2 was 1.21 fold enrichment (6-mer frequency, TF over GST control); in the assay with SPDEF it was 1.13 fold enrichment (6-mer frequency, TF over GST control); with ETV7, 1.15 fold enrichment (6-mer frequency, TF over GST control); with ELF5 it was 1.23 fold enrichment (6-mer frequency, TF over GST control); in the assay with ETV3, 1.21 fold enrichment (6-mer frequency, TF over GST control); with ETV6, 1.14 fold enrichment (6-mer frequency, TF over GST control).

The values above are taken from article PMC7862700, “An all-to-all approach to the identification of sequence-specific readers for epigenetic DNA modifications on cytosine”.
